A number with no mark means an inactive call. Records with an inconclusive call do not appear. Calls of active or inactive are those of the source. Unless noted, the call rests on the fitted dose curve; in most records, active means well fitted curve in the direction sought with a large enough effect in the repeat runs; inconclusive means weak or mixed curves; inactive means no such curve, though single readings can be large; an effect the other way counts as inactive or inconclusive.

In assay [1] the target is Luciferin 4-monooxygenase (Photinus pyralis) (UniProt P08659). The assay can be described thus: qHTS assay to identify small molecule inhibitors of firefly luciferase (AID 1224835). Further: nearly all actives have a fitted effect of over 25% in size. An outline of the steps: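 Inhibition of purified Photinus luciferase is measured by luminescence. Substrate levels (D-luciferin, ATP) sit at their KM values. Each compound is tested in a concentration series.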

Assay [2] can be described thus: qHTS assay to identify small molecule agonists of the constitutive androstane receptor (CAR) signaling pathway - cell viability counter screen (AID 1224836). Further: nearly all actives have a fitted effect of over 45% in size. An outline of the steps:
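Multiplexed viability check: HepG2-CYP2B6-hCAR cells, 15-point compound dosing, 0.75 uM PK11195 final, 23 h at 37 C, CellTiter-Fluor fluorescence.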
(In general: qHTS replaces the single test concentration by a dilution series.)

Assay [3] can be described thus: qHTS assay to identify small molecule antagonists of the constitutive androstane receptor (CAR) signaling pathway - cell viability counter screen (AID 1224837). Further: nearly all actives have a fitted effect of over 45% in size. An outline of the steps:
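Counter screen run in HepG2-CYP2B6-hCAR cells: 4 hr settle, compound titration (15 concentrations) with 50 nM CITCO, 23 hr at 37 C/5% CO2, CellTiter-Fluor fluorescence.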

Assay [4] addresses Nuclear receptor subfamily 1 group I member 3 (Homo sapiens) (UniProt Q14994). The assay is described as follows: qHTS assay to identify small molecule antagonists of the constitutive androstane receptor (CAR) signaling pathway (AID 1224838).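 Further: HepG2 cells stably expressing hCAR with CYP2B6 luciferase reporter stimulated by CITCO; nearly all actives have a fitted effect of over 40% in size.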 Further: potency means the concentration at half of the fitted maximal effect. In a few lines:
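Cell line: HepG2 double-stable for hCAR and CYP2B6-2.2kb reporter. Agonist: CITCO, 50 nM final. Compounds: 15 concentrations, 24 h, 37 C. Detection: ONE-Glo luminescence.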

For assay [5] the target is unchanged. The assay can be described thus: qHTS assay to identify small molecule agonists of the constitutive androstane receptor (CAR) signaling pathway (AID 1224839).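 Further: HepG2 cells stably carrying human CAR and a CYP2B6 luciferase reporter; nearly all actives have a fitted effect of over 15% in size.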 An outline of the steps:
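Using human hepatoma HepG2 cells engineered with hCAR and a CYP2B6-2.2kb reporter, 15-concentration compound series were incubated 24 h alongside PK11195 at 0.75 uM final, with luminescence quantified afterwards.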

Assay [6] in a line: qHTS assay to identify small molecule antagonists of the estrogen related receptor signaling pathway with the pleiotropic PPARgamma coactivator (PGC) from Tox21 10K library - cell viability counter screen (AID 1224840; active means well fitted cell-killing curve with a large enough effect in the repeat runs, not every such curve was filed as active; further: nearly all actives have a fitted effect of over 40% in size). In a few lines:
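Following seeding of 2,000 PGC/ERR cells/well and 6 hours' incubation, test compounds were delivered in DMSO. The plates then sat 17.5 hours at 37 C before a fluorogenic live-cell protease reagent (CellTiter-Fluor) was read after 30 min.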

Assay [7] is described as follows: qHTS assay to identify small molecule agonists of the hypoxia (HIF-1) signaling pathway - cell viability counter screen (AID 1224844; calls by dose curve; further: nearly all actives have a fitted effect of over 50% in size; further: potency means the concentration at half of the fitted maximal effect). An outline of the steps:
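Cells (HRE-bla ME-180, 2,000 per well) sat 5 hrs at 37C, got compound for 17 hrs, were read for CCF4-AM FRET, and were finally lysed with CellTiter-Glo for a 30 min room-temperature luminescence read.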

A short description of assay [8]: qHTS assay to identify small molecule agonists of H2AX (AID 1224845; active means well fitted activation curve with a large enough effect in the signal ratio in the repeat runs, not every such curve was filed as active; the % refers to the signal ratio). In a few lines: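 Phospho-H2AX Ser139 measured by HTRF (ex 320 nm; em 665 and 620 nm) after 24 hr antibody incubation. Compounds, 15 concentrations, 0.76% DMSO, were applied to CHO-K1 cells for 3hr at 37C before lysis.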
A short description of assay [9]: qHTS RealTime-Glo MT Cell Viability Assay in HepG2 cells - 24 hour (AID 1224867). Further: nearly all actives have a fitted effect of over 50% in size. An outline of the steps:
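qHTS, HepG2, 600 cells/well, RealTime-Glo (NanoLuc + prosubstrate) added with cells; 5 h preincubation; DMSO compound addition; 37 C; luminescence at 0/8/16/24/32/40 h.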

A short description of assay [10]: qHTS RealTime-Glo MT Cell Viability Assay in HEK293 cells - 32 hour (AID 1224868). Further: top concentration of the series differs between compounds; nearly all actives have a fitted effect of over 50% in size. In a few lines:
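Assay medium contained NanoLuc luciferase plus cell-permeant prosubstrate, added with HEK293 cells at 600 cells/well. After 5 h at 37 C/5% CO2 compounds were added; plates stayed at 37 C for 40 h with serial luminescence reads.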

Assay [11] in a line: A CellTox Green Cytotoxicity Assay to monitor cytotoxicity in HEK293 cells - 0 hour (AID 1224869). Further: nearly all actives have a fitted effect of over 50% in size. In a few lines: (§1)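 Fluorescence intensity, read at 0, 8, 16, 24, 32 and 40 h of compound treatment, reflected dye binding to DNA of dead HEK293 cells; compounds (23 nL, DMSO) were added 5 h after plating cells with reagent.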
The nature of assay [12]: qHTS RealTime-Glo MT Cell Viability Assay in HepG2 cells - 40 hour (AID 1224870). Further: nearly all actives have a fitted effect of over 50% in size. In a few lines: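 Real-time viability: cells seeded at 600 per well together with NanoLuc and cell-permeant prosubstrate, compounds added after 5 h incubation. Luminescence tracked at 0, 8, 16, 24, 32 and 40 h of exposure.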
Assay [13] is described as follows: qHTS assay to identify small molecule agonists of the estrogen related receptor signaling pathway with the pleiotropic PPARgamma coactivator (PGC) from Tox21 10K library (AID 1224842). Further: nearly all actives have a fitted effect of over 15% in size. An outline of the steps: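 Luminescence from One-Glo (30 min, room temperature) measured after PGC/ERR cells had 18 h at 37 C with pinned compound (23 nL in DMSO). Cells had been seeded at 2,000 per well and pre-incubated 6 h.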

Assay [14] concerns the target Thyrotropin receptor (Homo sapiens) (UniProt P16473). The assay can be described thus: qHTS assay to identify small molecule agonists of the thyroid stimulating hormone receptor (TSHR) signaling pathway (AID 1224843; calls by dose curve; further: nearly all actives have a fitted effect of over 45% in size). An outline of the steps:
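HEK293 cells stably bearing the thyrotropin receptor were plated at 800 cells/well and challenged with compound (30 min, RT). Accumulated cAMP was quantified via cAMP-d2 competing for cryptate-tagged antibody.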

Assay [15] can be described thus: qHTS assay to identify small molecule agonists of the hypoxia (HIF-1) signaling pathway (AID 1224846; active means well fitted activation curve with a large enough effect in the signal ratio in the repeat runs, not every such curve was filed as active; the % refers to the signal ratio). An outline of the steps: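 A low-serum medium (0.5% dialyzed FBS) holding 2,000 HRE-bla ME-180 cells per well is preincubated for 5 hrs, dosed with compounds by pintool, and kept a further 17 hrs at 37C, 5% CO2 before CCF4-AM FRET detection of beta-lactamase.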

Assay [16] in a line: qHTS assay to identify small molecule agonists of H2AX - cell viability counter screen (AID 1224847; calls by dose curve;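 further: wild-type CHO-K1 cells; top concentration of the series differs between compounds; nearly all actives have a fitted effect of over 30% in size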). An outline of the steps:
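After overnight plating of 1000 CHO-K1 cells per well, a 15-concentration compound series was applied for 3 hr at 37C. Luminescence from CellTiter-Glo, read following 30 min at room temperature, reflected cell viability.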

Assay [17] in a line: qHTS assay to identify small molecule antagonists of the estrogen related receptor (ERR) signaling pathway from Tox21 library (AID 1224848). Further: nearly all actives have a fitted effect of over 50% in size. In a few lines:
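Reading was by luminescence 30 min after ONE-Glo addition. Before that, ERR cells at 2,000 per well had rested 6 h at 37 C/5% CO2 and then received pin-tooled compounds in DMSO for 18 h at 37 C.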

Assay [18] in a line: qHTS assay to identify small molecule antagonists of the estrogen related receptor signaling pathway with the pleiotropic PPARgamma coactivator (PGC) from Tox21 10K library (AID 1224841; call rule not given here). An outline of the steps:
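qHTS antagonist format: PGC/ERR cells, 2k/well, compound in DMSO by pin transfer after 6 h attachment, 18 h treatment at 37 C, One-Glo luminescence read at 30 min.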

A short description of assay [19]: qHTS assay to identify small molecule agonists of the estrogen related receptor (ERR) signaling pathway from Tox21 library (AID 1224849; calls by dose curve; further: nearly all actives have a fitted effect of over 15% in size). The following applies: ERR reporter cell line, ONE-Glo luciferase, 18 h; at 92.4 µM (top of the series) unless noted. An outline of the steps:
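Screening used an NTP-provided ERR luciferase cell line. Compounds in DMSO were added 6 h after seeding and left 18 h at 37 C before a 30 min ONE-Glo step and luminescence reading.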

Assay [20] is described as follows: A CellTox Green Cytotoxicity Assay to monitor cytotoxicity in HEK293 cells - 40 hour (AID 1224871). Further: nearly all actives have a fitted effect of over 45% in size. Further: potency means the concentration at half of the fitted maximal effect. In a few lines:
as §1
On the % scale 0 is the no-effect control and ±100 the full control effect.

Sequence of Nuclear receptor subfamily 1 group I member 3 (Homo sapiens) (Q14994 whole entry, looked up): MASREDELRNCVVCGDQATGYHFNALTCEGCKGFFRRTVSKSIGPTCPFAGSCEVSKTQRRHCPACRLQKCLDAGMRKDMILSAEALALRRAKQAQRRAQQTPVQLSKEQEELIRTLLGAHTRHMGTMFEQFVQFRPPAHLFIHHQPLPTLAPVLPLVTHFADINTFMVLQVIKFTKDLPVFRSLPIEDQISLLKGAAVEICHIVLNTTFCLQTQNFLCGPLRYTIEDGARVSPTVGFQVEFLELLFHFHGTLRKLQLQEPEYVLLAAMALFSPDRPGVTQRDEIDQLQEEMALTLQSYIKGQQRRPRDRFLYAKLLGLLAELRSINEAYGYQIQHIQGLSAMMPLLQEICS
Sequence of Luciferin 4-monooxygenase (Photinus pyralis) (P08659 whole entry, looked up): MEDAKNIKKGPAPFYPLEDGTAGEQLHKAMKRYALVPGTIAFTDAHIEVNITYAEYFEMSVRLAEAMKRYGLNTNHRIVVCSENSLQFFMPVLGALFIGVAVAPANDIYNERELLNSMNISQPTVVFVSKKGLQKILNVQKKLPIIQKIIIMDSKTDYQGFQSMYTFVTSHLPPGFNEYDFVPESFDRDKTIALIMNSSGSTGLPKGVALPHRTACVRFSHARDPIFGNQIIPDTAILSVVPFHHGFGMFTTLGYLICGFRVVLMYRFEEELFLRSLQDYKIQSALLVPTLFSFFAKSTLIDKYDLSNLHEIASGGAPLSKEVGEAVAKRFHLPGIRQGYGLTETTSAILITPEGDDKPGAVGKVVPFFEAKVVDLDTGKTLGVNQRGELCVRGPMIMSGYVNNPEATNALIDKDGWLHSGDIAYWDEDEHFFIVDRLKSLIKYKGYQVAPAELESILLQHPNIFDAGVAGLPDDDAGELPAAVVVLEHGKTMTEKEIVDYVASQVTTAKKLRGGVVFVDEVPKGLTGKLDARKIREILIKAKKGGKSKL
Sequence of Thyrotropin receptor (Homo sapiens) (P16473 whole entry, looked up): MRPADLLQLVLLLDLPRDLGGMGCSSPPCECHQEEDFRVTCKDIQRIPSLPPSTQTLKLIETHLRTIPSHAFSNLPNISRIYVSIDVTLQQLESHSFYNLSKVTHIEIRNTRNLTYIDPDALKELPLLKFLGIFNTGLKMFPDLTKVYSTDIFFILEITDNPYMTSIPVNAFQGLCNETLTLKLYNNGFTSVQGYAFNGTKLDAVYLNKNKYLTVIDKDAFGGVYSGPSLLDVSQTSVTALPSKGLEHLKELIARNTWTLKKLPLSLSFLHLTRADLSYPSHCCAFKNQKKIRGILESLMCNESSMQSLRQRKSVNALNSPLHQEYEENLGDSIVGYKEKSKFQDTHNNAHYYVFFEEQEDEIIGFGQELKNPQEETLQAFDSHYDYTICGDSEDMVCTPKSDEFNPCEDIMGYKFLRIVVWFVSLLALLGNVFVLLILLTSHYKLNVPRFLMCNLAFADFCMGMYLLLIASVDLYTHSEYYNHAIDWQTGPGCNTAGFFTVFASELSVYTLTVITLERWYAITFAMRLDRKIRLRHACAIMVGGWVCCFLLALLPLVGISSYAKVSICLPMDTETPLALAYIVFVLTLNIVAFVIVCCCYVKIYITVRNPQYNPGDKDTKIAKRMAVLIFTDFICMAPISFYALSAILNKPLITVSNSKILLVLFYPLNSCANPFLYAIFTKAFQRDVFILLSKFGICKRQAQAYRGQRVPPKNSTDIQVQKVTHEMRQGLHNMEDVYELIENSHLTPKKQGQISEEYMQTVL

On to `CCO[Si](CCCSSSSCCC[Si](OCC)(OCC)OCC)(OCC)OCC`, for which the Potency result in [1], in assay [2], in assay [3], in assay [4], in assay [5] and in assay [6] was “inactive” throughout. Moreover, the Potency result in assay [8], in assay [9], in assay [10], in assay [11] and in [12] was “inactive” in each case. In addition, the Potency in assay [7] is 19.5 µM (active).

Turning to `CS(C)(=O)=O`, the Potency result in [1], in assay [2], in assay [3], in [4], in [5] and in assay [13] was “inactive” throughout. Further, the Potency result in [14], in assay [7], in [8], in assay [16], in assay [17] and in assay [9] was “inactive” each time. For the same compound, the Potency result in [10] and in assay [12] was “inactive” each time. For the same compound, the outcome in assay [15] was inactive.

For `CC(C)c1ccc(O)c(C(C)C)c1`, the Potency entry in assay [1], in assay [2], in [3], in assay [4], in assay [5] and in assay [18] was “inactive” throughout. Moreover, the Potency entry in assay [13], in assay [14], in assay [8], in assay [17], in assay [9] and in [10] was “inactive” each time. The Potency result in [11] and in assay [12] was “inactive” each time. For the same compound, the activity change, positive = activation in assay [19] is -4.92%. For the same compound, the Potency in assay [20] was 21.9 µM (active).

`O=S(O)O`: the activity change, negative = inhibition in [1] is -0.0072% [at 23.6 µM]. In addition, in [2], the viability change, negative = cytotoxic was 7.71% [at 19 µM]. The activity change, negative = cytotoxicity in assay [3] was -3.41% [at 19 µM]; in assay [7], 0.552% [at 15.8 µM]; in [16] it was 3.26% [at 31.6 µM]; in assay [9], 3.99% [at 15.8 µM]. The activity, negative = inhibition in assay [4] was -9.95% [at 19 µM]. In addition, the activation in [5] was -1.32% [at 19 µM]; in assay [14], 2.79% [at 19 µM]; in [15], -0.609% [at 15.8 µM]. The activation (H2AX phosphorylation) in assay [8] is -2.47% [at 31.6 µM]. For the same compound, the activity change, negative = cytotoxic was 13.4% [at 15.8 µM] in assay [10] and -0.0421% [at 15.8 µM] in assay [12]. In addition, the cytotoxicity in assay [11] was -3.65% [at 15.8 µM]. Further, the cytotoxicity increase in [20] is -2.31% [at 15.8 µM].

Regarding `C=CC(=O)OCCN(CC)CC`, the Potency result in assay [1], in assay [2], in [3], in [4], in [5] and in assay [14] was “inactive” each time. Besides, the Potency entry in assay [8], in [16], in [9], in [10], in [11] and in [12] was “inactive” each time.

Regarding `CC1(C)COCN1`, the Potency result in [1], in assay [2], in assay [3], in [4], in assay [5] and in assay [18] was “inactive” throughout. In addition, the Potency result in [14], in [7], in assay [8], in [16], in [17] and in [9] was “inactive” each time. In addition, the Potency entry in assay [10] was “inactive”. The result in [15] was inactive. Moreover, the activity change, positive = activation in assay [19] was 5.19%.

`CCCCN(CCCC)CCC(O)c1cc2c(Cl)cc(Cl)cc2c2cc(C(F)(F)F)ccc12` (stereo not drawn): the Potency entry in assay [1], in assay [2], in assay [3], in assay [4], in [5] and in assay [14] was “inactive” in each case. For the same compound, the Potency entry in assay [8], in assay [10], in assay [11] and in [20] was “inactive” throughout. Further, the Potency in [7] was 21.3 µM (active).

Turning to `CC(=O)Oc1ccc(C2(c3ccc(OC(C)=O)cc3)Oc3ccccc3NC2=O)cc1`, the Potency entry in assay [1], in assay [2], in assay [3], in [5], in [14] and in [7] was “inactive” throughout. Also, the Potency entry in assay [8], in [16], in [9], in [11] and in assay [12] was “inactive” in each case. Besides, the Potency in assay [4] was 16.8 µM (active).

These data come from PubChem BioAssay (Tox21).
